Compounds without any hit were thinned out: in the full panel of roughly 79,000, 15% have a hit. Calls of active or inactive are those of the source. No stated cut-off is given here; in the data, active means growth inhibition above about 70%; inactive means the rest.
Legend:
[1] = NCI Yeast Anticancer Drug Screen. Data for the rad50 strain (AID 155);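 further: 0% = growth of vehicle-only cultures of the same strain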; details: S. cerevisiae rad50 strain growth inhibition, active compounds read high
Summary of the method: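 Inhibition values express reduced yeast growth in compound-treated cultures relative to vehicle-treated controls.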

[2] = NCI Yeast Anticancer Drug Screen. Data for the mec2-1 strain (AID 157); details: S. cerevisiae mec2-1 strain, active compounds read high
Summary of the method: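 Test agents were screened against the mec2-1 yeast strain, with defined DNA repair or cell cycle alteration. Growth was scored as inhibition against vehicle-only controls.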

[3] = NCI Yeast Anticancer Drug Screen. Data for the sgs1 mgt1 strain (AID 161);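 further: 0% = growth of cultures given vehicle only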; details: S. cerevisiae sgs1 mgt1 strain, active compounds read high
Summary of the method: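 Inhibition of yeast growth, normalised to vehicle-treated controls, is reported for a strain bearing genetic alterations in DNA damage repair.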

[4] = NCI Yeast Anticancer Drug Screen. Data for the cln2 rad14 strain (AID 165);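 further: 0% = growth equal to vehicle treated cultures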; details: S. cerevisiae cln2 rad14 strain, active compounds read high
Summary of the method: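 Growth of compound-exposed yeast (cln2 rad14 genotype) measured and expressed as inhibition relative to vehicle.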

[5] = NCI Yeast Anticancer Drug Screen. Data for the bub3 strain (AID 167); details: S. cerevisiae bub3 mutant strain, active compounds read high
Summary of the method: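 Steps: expose the mutant yeast strain to compound; grow alongside vehicle-treated cultures; measure growth; express inhibition against the vehicle cultures.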

[6] = NCI Yeast Anticancer Drug Screen. Data for the mlh1 rad18 strain (AID 175); details: S. cerevisiae mlh1 rad18 strain growth inhibition, active compounds read high
Summary of the method: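 In this whole-cell yeast screen, a strain with altered DNA damage repair is challenged with compound, and its growth is measured against matched vehicle-treated controls.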

[7] = at 5.0 µM (retest, dose inferred, filed as 0.5)
[8] = at 50.0 µM (retest, dose inferred, filed as 5.0)

Measured: growth inhibition

Cc1cc(SC#N)cc(C)c1O
inactive: [1]; [7] 6% | [1]; [8] 65% | [2]; [7] -3% | [2]; [8] 47% | [2]; at 50.0 µM 63.1% | [3]; [7] -1% | [3]; [8] 45% | [4]; [7] 32% | [4]; [8] 69% | [4]; at 50.0 µM 49% | [5]; [7] -4% | [5]; [8] 63% | [6]; [7] -5%
active: [1]; at 50.0 µM 82% | [3]; at 50.0 µM 74% | [5]; at 50.0 µM 78.9% | [6]; [8] 81% | [6]; at 50.0 µM 83.5%

Clc1ccccc1CN1COc2c(ccc3cccnc23)C1
inactive: [1]; [7] 9% | [1]; [8] 21% | [1]; at 50.0 µM 69% | [2]; [7] 12% | [2]; [8] 16% | [2]; at 50.0 µM 32.9% | [3]; [7] 7% | [3]; [8] 51% | [3]; at 50.0 µM 55.5% | [4]; [7] 0% | [4]; [8] 44% | [4]; at 50.0 µM 13.3% | [5]; [7] 7% | [5]; [8] 31% | [5]; at 50.0 µM 26.1% | [6]; [7] 19% | [6]; at 50.0 µM 41.6%
active: [6]; [8] 72%

CC(=O)Nc1ccc2c(c1)C(=O)c1cccc(F)c1-2
active: [1]; [8] 93% | [1]; at 50.0 µM 90% | [6]; [8] 82%
inactive: [1]; [7] 6% | [2]; [7] -2% | [2]; [8] 54% | [2]; at 50.0 µM 25.8% | [3]; [7] -4% | [3]; [8] 69% | [3]; at 50.0 µM 51.2% | [4]; [7] -2% | [4]; [8] 38% | [4]; at 50.0 µM 12% | [5]; [7] 1% | [5]; [8] 17% | [5]; at 50.0 µM 12.2% | [6]; [7] 3% | [6]; at 50.0 µM 45.9%

COc1cccnc1/C=N/NC(N)=S
inactive: [1]; [7] -4% | [1]; [8] 58% | [1]; at 50.0 µM 69.5% | [2]; [7] -4% | [2]; [8] 59% | [2]; at 50.0 µM 69.9% | [3]; [7] -4% | [3]; [8] 63% | [4]; [7] -6% | [4]; [8] 19% | [4]; at 50.0 µM 48.5% | [5]; [7] 0% | [5]; [8] 60% | [6]; [7] -5%
active: [3]; at 50.0 µM 73.9% | [5]; at 50.0 µM 75.5% | [6]; [8] 70% | [6]; at 50.0 µM 71.9%

COc1cccc2c1C(=O)c1c(O)c(COC3CC(N)C(O)C(C)O3)cc(O)c1C2=O (configuration not stated)
inactive: [1]; [7] 14% | [2]; [7] 14% | [3]; [7] 13% | [4]; [7] 3% | [4]; [8] 42% | [4]; at 50.0 µM 50.6% | [5]; [7] 7% | [5]; [8] 40% | [6]; [7] 12% | [6]; [8] 53%
active: [1]; [8] 89% | [1]; at 50.0 µM 96.7% | [2]; [8] 96% | [2]; at 50.0 µM 73% | [3]; [8] 80% | [3]; at 50.0 µM 99.3% | [5]; at 50.0 µM 98% | [6]; at 50.0 µM 98.3%

COc1ccc(CN=C(N)N)c2ccccc12
inactive: [1]; [7] 5% | [1]; [8] 7% | [1]; at 50.0 µM -29.9% | [2]; [7] 2% | [2]; [8] 5% | [2]; at 50.0 µM -24.4% | [3]; [7] -6% | [3]; [8] -1% | [3]; at 50.0 µM -15.7% | [4]; [7] 31% | [4]; [8] 31% | [4]; at 50.0 µM -3% | [5]; [7] -22% | [5]; [8] -23% | [5]; at 50.0 µM -32.5% | [6]; [7] 13% | [6]; [8] 10% | [6]; at 50.0 µM -5.45%

CC(SCc1ccccc1)C(=O)O (configuration not stated)
inactive: [1]; [7] -10% | [1]; [8] 10% | [1]; at 50.0 µM -9.25% | [2]; [7] 3% | [2]; [8] 7% | [2]; at 50.0 µM -29.8% | [3]; [7] -6% | [3]; [8] 3% | [3]; at 50.0 µM -35.9% | [4]; [7] 9% | [4]; [8] -1% | [5]; [7] -21% | [5]; [8] -2% | [5]; at 50.0 µM -18.6% | [6]; [7] -2% | [6]; [8] 44% | [6]; at 50.0 µM -44.5%
active: [4]; at 50.0 µM 73%

Nc1ccc(C2CCC[C@H]2c2ccc(N)cc2)cc1 (some centres not stated)
inactive: [1]; [7] 0% | [1]; at 50.0 µM 48.8% | [2]; [7] 15% | [2]; at 50.0 µM 46.8% | [3]; [7] 14% | [3]; at 50.0 µM 53.2% | [4]; [7] 1% | [4]; [8] 66% | [4]; at 50.0 µM 39.6% | [5]; [7] -3% | [5]; at 50.0 µM 58.6% | [6]; [7] 21% | [6]; at 50.0 µM 49.1%
active: [1]; [8] 93% | [2]; [8] 87% | [3]; [8] 90% | [5]; [8] 81% | [6]; [8] 95%

CCCCN(CCCC)CCC(O)(c1ccc(OC)c2ccccc12)C(O)(CCN(CCCC)CCCC)c1ccc(OC)c2ccccc12 (configuration not stated)
active: [1]; [8] 99% | [1]; at 50.0 µM 99.2% | [2]; [8] 100% | [2]; at 50.0 µM 99.7% | [3]; [8] 99% | [3]; at 50.0 µM 99.6% | [4]; [8] 99% | [4]; at 50.0 µM 98.9% | [5]; [8] 99% | [5]; at 50.0 µM 99.2% | [6]; [8] 99% | [6]; at 50.0 µM 97.5%
inactive: [1]; [7] 43% | [2]; [7] -2% | [3]; [7] 60% | [4]; [7] 35% | [5]; [7] 39% | [6]; [7] 52%

— PubChem BioAssay (NCI)
